According to PubChem BioAssay (NCATS):
Values without a mark were called inactive. Results filed as inconclusive are left out. A call without a number means that no potency is given here. The source made the active and inactive calls. Calls follow the shape of the dose curve; as a rule, active = well fitted curve in the direction sought with a large enough effect; inconclusive = small, poorly fitted or top-dose-only effect, or another doubt; inactive = no such curve, though single readings can be large; an effect the other way counts as inactive or inconclusive.

Tests used:
[1] = qHTS assay for measurement of the activity of small molecule inhibitors on Zika virus induced Caspase-3 activity in human astrocytoma cells (AID 1224859)
Outline: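 Compound added 1 h pre-infection; ZIKV 2 FFU/cell on SNB-19 cells, 6 h, 37 C/5% CO2. Caspase-Glo 3/7 luminescence; values as % inhibition of ZIKV-induced caspase activity.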

[2] = qHTS assay to identify small molecule inhibitors of chordoma cells - UCH-1 (AID 1259355); also: nearly all actives have a fitted effect of over 55% in size; also: potency is read from the fitted curve at half-maximal effect; series mostly up to about 46 µM
Outline: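 Luminescent ATP read-out (CellTiter-Glo, 30min at room temperature) measured viability of UCH-1 cells exposed for 48hr to test drugs at 15 concentrations, co-dosed with a five-agent combination of auranofin, camptothecin, doxorubicin, rubitecan and topotecan.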

[3] = qHTS assay to identify small molecule inhibitors of chordoma cells - UCH-2 (AID 1259356); also: potency is read from the fitted curve at half-maximal effect; as to activity change, negative = inhibition: series mostly up to about 46 µM
[4] = P-glycoprotein substrates identified in KB-8-5-11 adenocarcinoma cell line, qHTS therapeutic library screen (AID 1346987); also: nearly all actives have a fitted effect of over 65% in size; also: potency is read from the fitted curve at half-maximal effect
Outline: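 KB-8-5-11, a colchicine-selected P-gp-overexpressing KB-3-1 subline, was grown without colchicine for the assay. Cells were seeded at 500 cells/well, dosed in concentration-response and incubated 72 h at 37 degree C, 5% CO2. Viability was read by CellTiter-Glo luminescence.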

[5] = NS1 protein of Zika virus - qHTS assay to identify small molecule inhibitors in human HEK 293 cells (AID 1347053); also: nearly all actives have a fitted effect of over 55% in size; also: potency is read from the fitted curve at half-maximal effect; as to activity change, negative = inhibition: series mostly up to about 46 µM
Outline: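 HEK 293; 20 h pre-culture, 37 C/5% CO2; cpd 1 h pre-infection; ZIKV MR766, MOI = 0.5, 24 h, 37 C; TR-FRET NS1 readout (two anti-NS1 Abs); norm. to no-virus vs infected.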

[6] = qHTS of pediatric cancer cell lines to identify multiple opportunities for drug repurposing: Primary screen for TC32 cells (AID 1347089); also: nearly all actives have a fitted effect of over 60% in size; also: potency is read from the fitted curve at half-maximal effect
Outline: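 Luminescent CellTiter-Glo read-out of metabolically active TC32 cells after 48 h compound exposure. Primary: MIPE 11-point, 0.78 nM–46 µM; NPC 8-point, 0.59 nM–46 µM. Confirmatory: 11-point dilutions.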

[7] = qHTS of pediatric cancer cell lines to identify multiple opportunities for drug repurposing: Primary screen for DAOY cells (AID 1347090); also: nearly all actives have a fitted effect of over 55% in size; also: potency is read from the fitted curve at half-maximal effect; as to activity change, negative = cytotoxic: series mostly up to about 46 µM
Outline: (§1)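 Eight- or eleven-point concentration series, 48 h treatment at 37 degrees C in growth media; readout CellTiter-Glo luminescence. Potency and efficacy were taken from the concentration-response curves.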

[8] = qHTS of pediatric cancer cell lines to identify multiple opportunities for drug repurposing: Primary screen for SJ-GBM2 cells (AID 1347091); also: potency is read from the fitted curve at half-maximal effect
Outline: as §1

[9] = qHTS of pediatric cancer cell lines to identify multiple opportunities for drug repurposing: Primary screen for SK-N-MC cells (AID 1347093); also: potency is read from the fitted curve at half-maximal effect; as to activity change, negative = cytotoxic: series mostly up to about 46 µM
Outline: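 Metabolically active cells were quantified by ATP-dependent luminescence (CellTiter-Glo, 15 min at room temperature) following 48 h treatment. Cells had been plated at 500-1,000 per well and settled for 5 h beforehand.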

[10] = qHTS of pediatric cancer cell lines to identify multiple opportunities for drug repurposing: Primary screen for BT-37 cells (AID 1347094); also: potency is read from the fitted curve at half-maximal effect; as to activity change, negative = cytotoxic: series mostly up to about 57 µM
Outline: (§2)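 Viability was measured as metabolically active cells after 48 hours of treatment, read by CellTiter-Glo luminescence. Compounds were tested at multiple final concentrations, giving concentration-response curves.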

[11] = qHTS of pediatric cancer cell lines to identify multiple opportunities for drug repurposing: Primary screen for NB-EBc1 cells (AID 1347095); also: potency is read from the fitted curve at half-maximal effect
Outline: as §2

[12] = qHTS of pediatric cancer cell lines to identify multiple opportunities for drug repurposing: Primary screen for A673 cells (AID 1347092); also: nearly all actives have a fitted effect of over 45% in size; also: potency is read from the fitted curve at half-maximal effect
Outline: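 A673 cells (500-1,000 cells/well in growth media) were pre-incubated 5 h at 37 degrees C, then exposed to compounds for 48 h. Viability was read as CellTiter-Glo luminescence; concentration-response curves came directly from the primary screen.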

| Structure (SMILES) | outcome [1] | Potency [2] | Potency [3] | Potency [4] | Potency [5] | Potency [6] | Potency [7] | Potency [8] | Potency [9] | Potency [10] | Potency [11] | Potency [12] | activity change, negative = inhibition [1] | activity change, negative = inhibition [5] | activity change, negative = cytotoxic [7] | activity change, negative = cytotoxic [8] | activity change, negative = cytotoxic [12] | activity change, negative = cytotoxic [9] | activity change, negative = cytotoxic [10] | activity change, negative = cytotoxic [11] |
| --- | --- | --- | --- | --- | --- | --- | --- | --- | --- | --- | --- | --- | --- | --- | --- | --- | --- | --- | --- | --- |
| CCOc1ccccc1C(N)=O | inactive | inactive | inactive | inactive | inactive | inactive | inactive | inactive | inactive | inactive | inactive | – | – | – | – | – | – | – | – | – |
| N[C@H](C(=O)O)[C@@H](O)c1ccc(O)c(O)c1 | inactive | inactive | inactive | inactive | inactive | inactive | inactive | inactive | – | inactive | inactive | inactive | – | – | – | – | – | – | – | – |
| Cc1ccc(S(=O)(=O)NC(=O)NC2CCCC2)cc1 | inactive | inactive | inactive | inactive | inactive | inactive | inactive | inactive | inactive | inactive | inactive | inactive | – | – | – | – | – | – | – | – |
| NC(=S)N/N=C/c1cccnc1 | inactive | inactive | inactive | inactive | inactive | inactive | inactive | inactive | inactive | inactive | inactive | – | – | – | – | – | – | – | – | – |
| C[C@@H](O)[C@H]1C(=O)N2C(C(=O)O)=C(S[C@@H]3CN[C@H](CNS(N)(=O)=O)C3)[C@H](C)[C@H]12 | inactive | inactive | inactive | inactive | inactive | inactive | inactive | inactive | – | inactive | inactive | inactive | – | – | – | – | – | – | – | – |
| Nc1ccc(S(=O)(=O)Nc2cnc3ccccc3n2)cc1 | inactive | inactive | inactive | inactive | inactive | inactive | inactive | inactive | inactive | inactive | inactive | – | – | – | – | – | – | – | – | – |
| NS(=O)(=O)c1cc(C(=O)O)cc(N2CCCC2)c1Oc1ccccc1 | inactive | inactive | inactive | inactive | inactive | inactive | inactive | inactive | inactive | inactive | inactive | inactive | – | – | – | – | – | – | – | – |
| CC(C)(Cc1c[nH]c2ccccc12)NCC(O)COc1ccccc1C#N (stereo not drawn) | inactive | inactive | inactive | inactive | inactive | inactive | inactive | inactive | inactive | inactive | inactive | inactive | – | – | – | – | – | – | – | – |
| CCC1NC(=O)c2cc(S(N)(=O)=O)c(Cl)cc2N1 (stereo not drawn) | inactive | inactive | inactive | inactive | inactive | inactive | inactive | inactive | inactive | inactive | inactive | – | – | – | – | – | – | – | – | – |
| c1ccc(CC2=NCCN2)cc1 | inactive | inactive | inactive | inactive | inactive | inactive | inactive | inactive | – | inactive | inactive | inactive | – | – | – | – | – | – | – | – |
| Oc1c(Cl)cc(Cl)c(Cl)c1Cc1c(O)c(Cl)cc(Cl)c1Cl | inactive | 25.1 µM (active) | inactive | 2.06 µM (active) | inactive | 7.45 µM (active) | 8.41 µM (active) | 4.22 µM (active) | – | 9.78 µM (active) | 4.73 µM (active) | 21.1 µM (active) | – | – | – | – | – | – | – | – |
| NCc1ccccc1Sc1ccccc1CO | inactive | inactive | inactive | inactive | inactive | inactive | inactive | inactive | inactive | inactive | inactive | – | – | – | – | – | – | – | – | – |
| CNCCc1ccccn1 | inactive | inactive | inactive | inactive | inactive | – | inactive | inactive | inactive | inactive | inactive | inactive | – | – | – | – | – | – | – | – |
| C[C@@H](O)[C@H]1C(=O)N2C(C(=O)O)=C([C@H]3CCCO3)S[C@H]12 | inactive | inactive | inactive | inactive | inactive | – | inactive | inactive | inactive | inactive | inactive | inactive | – | – | – | – | – | – | – | – |
| Cc1ncc(CO)c(C=O)c1O | inactive | inactive | inactive | inactive | inactive | – | inactive | inactive | inactive | inactive | inactive | inactive | – | – | – | – | – | – | – | – |
| COc1ccc(-c2cc(C(F)F)nn2-c2ccc(S(N)(=O)=O)cc2)cc1F | inactive | inactive | inactive | inactive | inactive | – | inactive | inactive | inactive | inactive | inactive | inactive | – | – | – | – | – | – | – | – |
| CCc1nn(CCCN2CCN(c3cccc(Cl)c3)CC2)c(=O)n1CCOc1ccccc1 | inactive | inactive | inactive | 10.3 µM (active) | inactive | inactive | – | – | – | – | inactive | – | – | – | – | – | – | – | – | – |
| O=C(O)C(Cc1cc(I)c(O)c(I)c1)c1ccccc1 (stereo not drawn) | inactive | inactive | inactive | inactive | inactive | – | inactive | inactive | – | inactive | inactive | inactive | – | – | – | – | – | – | – | – |
| N=C(N)N1CCc2ccccc2C1 | – | inactive | inactive | inactive | – | – | – | – | – | – | – | – | -0.144% [at 4.53 µM] | -16.4% [at 4.81 µM] | -21.6% [at 4.84 µM] | 1.07% [at 4.84 µM] | -18% [at 4.84 µM] | -27.9% [at 4.84 µM] | -4.38% [at 6.03 µM] | 5.74% [at 4.84 µM] |
| CCN1/C(=C/C=C/c2sc3ccccc3[n+]2CC)Sc2ccccc21 | inactive | 7.94 µM (active) | 5.8 µM (active) | 18.4 µM (active) | 3.55 µM (active) | 1.29 µM (active) | 1.16 µM (active) | – | 1.3 µM (active) | 1.35 µM (active) | – | 0.58 µM (active) | – | – | – | – | – | – | – | – |
| C=C[C@H]1CN2CC[C@H]1C[C@H]2[C@H](O)c1ccnc2ccc(OC)cc12 | inactive | inactive | inactive | inactive | inactive | – | inactive | inactive | inactive | inactive | inactive | inactive | – | – | – | – | – | – | – | – |
